The panel holds about 83,000 compounds, 20% with a hit somewhere; the sample as a whole holds those more often.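 Compound tested at a single concentration for 48 hours in 96-well plates; a percent growth value below 10 was scored as active.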 Activity calls are given as the source filed them.
Test system: K-562 leukemia
Assay: NCI-60 one-dose screen, 48 h (100 = growth as untreated, 0 = no growth, -100 = all killed)
Details: 10 µM unless noted

| SMILES | growth |
| --- | --- |
| COC(=O)[C@@H]1CCCN1C(=O)[C@H]1CCCN1C(=O)[C@@H](Cc1c[nH]c2ccccc12)NC(=S)Nc1cc(C(F)(F)F)cc(C(F)(F)F)c1 | 27.6% (inactive) |
| Cc1ccc(F)cc1NC(=O)c1cc(Cl)ccc1Nc1ccccc1 | 22.3% (inactive) |
| CC1=C(C(=O)OCC2CCN(C(=O)OC(C)(C)C)CC2)[C@@H](c2cccc(C#N)c2)C2=C(CC(C)(C)CC2=O)N1 | 25.5% (inactive) |
| CCCCCCc1cc2cc(-c3csc(/C=C/c4ccccc4)n3)c(=O)oc2cc1O | -25.8% (active) |
| COc1ccc(Br)c(/C=C2\SC(=Nc3ccc(O)cc3)NC2=O)c1 | 84.4% (inactive) |
| COc1ccc(Cn2c(Br)c3c(c2Br)-c2nc(N)sc2CC3)cc1 | 4.07% (active) |
| COC(=O)c1cc2c(n1Cc1ccccc1)-c1oncc1CCC2 | 17.8% (inactive) |
| CCOC(=O)c1sc(-c2ccc(OS(=O)(=O)c3ccccc3[N+](=O)[O-])c(C=O)c2)nc1C | 12.8% (inactive) |
| Clc1ncccc1Nc1ccc2nnc(-c3ccncc3)n2n1 | 66.8% (inactive) |
| O=C1NC(=O)C(=Cc2cn(Cc3cn(Cc4ccc(Cl)cc4Cl)nn3)c3ccccc23)C(=O)N1 | 75.5% (inactive) |
| CCCCCCn1c(=N)n(CC(O)COc2cccc(C)c2)c2ccccc21 (stereo not drawn) | -2.58% (active) |
| O=C(Nc1ncc(Cc2cccc(C(F)(F)F)c2)s1)C1COc2ccccc2O1 (stereo not drawn) | 63.3% (inactive) |
| CN1C(=O)N(C)C2C1NN=c1s/c(=C\c3ccc([N+](=O)[O-])cc3)c(=O)n12 (stereo not drawn) | 22% (inactive) |
| O=C(c1nc2ccccc2[nH]1)C1C(c2ccc(F)cc2)C2CC3CCCCC3N2[C@@]12C(=O)Nc1ccc(Cl)cc12 (stereo partly drawn) | 29.4% (inactive) |
| COc1ccc(/C=C/C(=O)c2ccc3cc(OC)c(OC)cc3c2)cc1OC | 8.48% (active) |
| O=c1oc2ccc(F)cc2c(=O)n1-c1ccc(Br)cc1F | 6.75% (active) |
| COc1cc(/C=C2\CN(S(=O)(=O)c3ccccc3)C/C(=C\c3cc(CN4CCCC4)c(O)c(OC)c3)C2=O)cc(CN2CCCC2)c1O | 8.41% (active) |
| CC(C)C[C@H](C(=O)N[C@@H](C)C(N)=O)N1CC=CCN(O)S1(=O)=O | 117% [5 µM] (inactive) |
| CN(C)CCCNCc1ccc(-c2ccc(F)c(Cl)c2)o1 | -19% (active) |
| O=c1oc2ccc(-c3ccc(F)cc3F)cc2c(=O)n1-c1cccc(C(F)(F)F)c1 | 10.9% (inactive) |

| SMILES | growth |
| --- | --- |
| O=C(N=Nc1c(O)[nH]c2ccccc12)c1oc2ccccc2c1CN1CCN(c2ccccc2)CC1 | 16.5% (inactive) |
| O=C(Nc1ccc(Br)cc1F)c1cc(F)ccc1O | 8.73% (active) |
| COc1cc(NC(=O)CCSc2nc3ccccc3c(=O)n2Cc2ccccc2)cc(OC)c1OC | 81.2% (inactive) |
| O=C(Nc1ccc(I)cc1F)c1cc(F)ccc1O | 6.93% (active) |
| COc1nccc2cc3c(=O)n4c(cc5ccccc54)c(=O)n3c12 | 91.9% (inactive) |
| O=C(COc1cc(O)c2c(=O)cc(-c3ccccc3)oc2c1)Nc1ccccc1 | 95.3% (inactive) |
| O=c1oc2ccc(-c3ccc(F)cc3F)cc2c(=O)n1-c1ccc(Cl)c(C(F)(F)F)c1 | 10.9% (inactive) |
| CCN1CCN(c2cc(C)c3cc(NC(=O)c4ccc(OC)c(OC)c4)ccc3n2)CC1 | 7.23% (active) |
| COc1ccc(Cn2c(Br)c3c(c2-c2cc(OC)c(OC)c(OC)c2)CCc2sc(NC(C)=O)nc2-3)cc1 | 15.4% (inactive) |
| COc1ccccc1C(=O)O/N=C(\N)Cc1cccc2ccccc12 | 75.7% (inactive) |
| O=C(Nc1ccc(Cl)cc1F)c1cc(I)ccc1O | 14.9% (inactive) |
| O=C(O)CCC(=O)c1ccc(C2CCCCCC2)cc1 | 90.2% (inactive) |
| CCCCOCc1cc(CN2CCN(C)CC2)c(O)c2ncccc12 | 50.7% (inactive) |
| COC(=O)/C(CCC=C(C)C)=C1\[C@@H](OC(C)=O)C[C@@]2(C)[C@H]1C[C@@H](O)[C@H]1[C@@]3(C)CC[C@H](NCc4ccccc4)[C@@H](C)[C@@H]3CC[C@@]12C | 11% (inactive) |
| O=C(NC1C(O)OC(CO)C(O)C1O)NS(=O)(=O)c1ccc(Cl)cc1 (stereo not drawn) | 108% (inactive) |
| O=C(Nc1ccc(Br)cc1F)c1cc(Cl)ccc1O | 5.34% (active) |
| CCOC(=O)c1c(C=O)nc2ccccc2c1/C=C/c1ccc(Cl)cc1 | 61.7% (inactive) |
| COc1cccc2cc(N(C)c3nc(C)nc4ccsc34)ccc12 | 5.29% (active) |
| COc1cc(/C=C/C(=O)c2c(C)nc3ccccc3c2/C=C/c2ccccc2)cc(OC)c1OC | 6.02% (active) |

Test system: MALME-3M melanoma
Assay: as above
Details: 10 µM unless noted

| SMILES | growth |
| --- | --- |
| COC(=O)[C@@H]1CCCN1C(=O)[C@H]1CCCN1C(=O)[C@@H](Cc1c[nH]c2ccccc12)NC(=S)Nc1cc(C(F)(F)F)cc(C(F)(F)F)c1 | 71.1% (inactive) |
| Cc1ccc(F)cc1NC(=O)c1cc(Cl)ccc1Nc1ccccc1 | 83% (inactive) |
| CC1=C(C(=O)OCC2CCN(C(=O)OC(C)(C)C)CC2)[C@@H](c2cccc(C#N)c2)C2=C(CC(C)(C)CC2=O)N1 | 48.5% (inactive) |
| CCCCCCc1cc2cc(-c3csc(/C=C/c4ccccc4)n3)c(=O)oc2cc1O | -79.9% (active) |
| COc1ccc(Br)c(/C=C2\SC(=Nc3ccc(O)cc3)NC2=O)c1 | 89.6% (inactive) |
| COc1ccc(Cn2c(Br)c3c(c2Br)-c2nc(N)sc2CC3)cc1 | 21.9% (inactive) |
| COC(=O)c1cc2c(n1Cc1ccccc1)-c1oncc1CCC2 | 49.5% (inactive) |
| CCOC(=O)c1sc(-c2ccc(OS(=O)(=O)c3ccccc3[N+](=O)[O-])c(C=O)c2)nc1C | 37.8% (inactive) |
| Clc1ncccc1Nc1ccc2nnc(-c3ccncc3)n2n1 | 98.5% (inactive) |
| O=C1NC(=O)C(=Cc2cn(Cc3cn(Cc4ccc(Cl)cc4Cl)nn3)c3ccccc23)C(=O)N1 | 91.5% (inactive) |
| CCCCCCn1c(=N)n(CC(O)COc2cccc(C)c2)c2ccccc21 (stereo not drawn) | -90.9% (active) |
| O=C(Nc1ncc(Cc2cccc(C(F)(F)F)c2)s1)C1COc2ccccc2O1 (stereo not drawn) | 71.8% (inactive) |
| CN1C(=O)N(C)C2C1NN=c1s/c(=C\c3ccc([N+](=O)[O-])cc3)c(=O)n12 (stereo not drawn) | 65.9% (inactive) |
| O=C(c1nc2ccccc2[nH]1)C1C(c2ccc(F)cc2)C2CC3CCCCC3N2[C@@]12C(=O)Nc1ccc(Cl)cc12 (stereo partly drawn) | 42.6% (inactive) |
| COc1ccc(/C=C/C(=O)c2ccc3cc(OC)c(OC)cc3c2)cc1OC | 90.6% (inactive) |
| O=c1oc2ccc(F)cc2c(=O)n1-c1ccc(Br)cc1F | -23% (active) |
| COc1cc(/C=C2\CN(S(=O)(=O)c3ccccc3)C/C(=C\c3cc(CN4CCCC4)c(O)c(OC)c3)C2=O)cc(CN2CCCC2)c1O | -51.6% (active) |
| CC(C)C[C@H](C(=O)N[C@@H](C)C(N)=O)N1CC=CCN(O)S1(=O)=O | 148% [5 µM] (inactive) |
| CN(C)CCCNCc1ccc(-c2ccc(F)c(Cl)c2)o1 | -57.7% (active) |
| O=c1oc2ccc(-c3ccc(F)cc3F)cc2c(=O)n1-c1cccc(C(F)(F)F)c1 | -24% (active) |

| SMILES | growth |
| --- | --- |
| O=C(N=Nc1c(O)[nH]c2ccccc12)c1oc2ccccc2c1CN1CCN(c2ccccc2)CC1 | -64.6% (active) |
| O=C(Nc1ccc(Br)cc1F)c1cc(F)ccc1O | -21% (active) |
| COc1cc(NC(=O)CCSc2nc3ccccc3c(=O)n2Cc2ccccc2)cc(OC)c1OC | 82% (inactive) |
| O=C(Nc1ccc(I)cc1F)c1cc(F)ccc1O | -31.4% (active) |
| COc1nccc2cc3c(=O)n4c(cc5ccccc54)c(=O)n3c12 | 85.7% (inactive) |
| O=C(COc1cc(O)c2c(=O)cc(-c3ccccc3)oc2c1)Nc1ccccc1 | 97.7% (inactive) |
| O=c1oc2ccc(-c3ccc(F)cc3F)cc2c(=O)n1-c1ccc(Cl)c(C(F)(F)F)c1 | 3.35% (active) |
| CCN1CCN(c2cc(C)c3cc(NC(=O)c4ccc(OC)c(OC)c4)ccc3n2)CC1 | 39.7% (inactive) |
| COc1ccc(Cn2c(Br)c3c(c2-c2cc(OC)c(OC)c(OC)c2)CCc2sc(NC(C)=O)nc2-3)cc1 | -6.05% (active) |
| COc1ccccc1C(=O)O/N=C(\N)Cc1cccc2ccccc12 | 23.6% (inactive) |
| O=C(Nc1ccc(Cl)cc1F)c1cc(I)ccc1O | -1.76% (active) |
| O=C(O)CCC(=O)c1ccc(C2CCCCCC2)cc1 | 91.5% (inactive) |
| CCCCOCc1cc(CN2CCN(C)CC2)c(O)c2ncccc12 | 93.4% (inactive) |
| COC(=O)/C(CCC=C(C)C)=C1\[C@@H](OC(C)=O)C[C@@]2(C)[C@H]1C[C@@H](O)[C@H]1[C@@]3(C)CC[C@H](NCc4ccccc4)[C@@H](C)[C@@H]3CC[C@@]12C | 68% (inactive) |
| O=C(NC1C(O)OC(CO)C(O)C1O)NS(=O)(=O)c1ccc(Cl)cc1 (stereo not drawn) | 104% (inactive) |
| O=C(Nc1ccc(Br)cc1F)c1cc(Cl)ccc1O | -34.7% (active) |
| CCOC(=O)c1c(C=O)nc2ccccc2c1/C=C/c1ccc(Cl)cc1 | 100% (inactive) |
| COc1cccc2cc(N(C)c3nc(C)nc4ccsc34)ccc12 | 52.5% (inactive) |
| COc1cc(/C=C/C(=O)c2c(C)nc3ccccc3c2/C=C/c2ccccc2)cc(OC)c1OC | 36.3% (inactive) |
